In PubChem BioAssay AID1347417 (National Center for Advancing Translational Sciences (NCATS), 2020):
Screen size: about 120,000 compounds; about 5,300 (4.4%) were called active. Roughly 22% stayed inconclusive and do not appear here. The call rests on the fitted dose curve; in most records, active means well fitted inhibition curve with a large enough effect; inconclusive means small, poorly fitted or top-dose-only effect; inactive means no such curve, though single readings can be large or run the other way. Shown is part of a subset that was picked to be rich in actives. Entries that show only a call come without a potency.

Experiment: qHTS Primary assay for Inhibitors of Plasmodium falciparum Dd2 growth in vitro; further: nearly all actives have a fitted effect of over 65% in size
Conditions: P. falciparum Dd2 growth, SYBR Green, 72 h; series mostly up to 28.9 µM
Outline: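 Infected erythrocytes (Dd2, 0.3% parasitemia, 2.5% hematocrit final) are added to compound in RPMI-1640/Albumax II medium, grown 72 h at 37C in low oxygen, then lysed with saponin/Triton-X containing SYBR Green and read by fluorescence.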
Potency means the concentration at half of the fitted maximal effect.

Compound | Potency | outcome
O=C(O)COc1ccccc1CN1CC[C@H]2NCCC[C@]2(C(=O)O)C1 | inactive | –
O=C(Nc1ccc2ncnc(N3CCCCC3)c2c1)C1CCCCC1 | inactive | –
COc1ccc(NC(=O)C2CN(S(=O)(=O)c3cccnc3)CC23CCCCC3)cc1F (configuration not stated) | inactive | –
CC(C)CC(=O)NCC(c1ccc2c(c1)OCO2)N1CCN(c2ccc(F)cc2)CC1 (configuration not stated) | 10 µM (active) | –
COC(=O)c1ccc(NC(=O)N2[C@H]3CC[C@@H]2c2cnc(-c4ccc(F)cc4)nc2C3)cc1 | 7.08 µM (active) | –
CN(C)C[C@@H]1CN(C)C[C@H]1NC(=O)C1CCC1 | inactive | –
CCn1c(C2CCCN(C(=O)NCC(C)C)C2)nn(C)c1=O (configuration not stated) | inactive | –
COc1ccc(-c2cc(N3CCCC(NC(=O)c4ccsc4)C3)n[nH]2)cc1 (configuration not stated) | inactive | –
COCCn1cc2c3c(cccc31)CN(C(=O)c1c(F)cccc1Cl)CC2 | inactive | –
CCn1c(CN2CCC(C)CC2)nc2cc(NC(=O)c3ccccc3[N+](=O)[O-])ccc21 | 11.2 µM (active) | –
COc1cccc(-c2nc(CS(=O)(=O)CC(=O)N3CCN(c4cc(C)ccc4C)CC3)c(C)o2)c1 | inactive | –
COc1ccc(-c2cn3c(n2)sc2cc(C(=O)Nc4ccc(F)cc4)ccc23)cc1 | inactive | –
CCC(C(=O)NCCn1ccn2nc(-c3ccc(F)cc3)cc2c1=O)c1ccccc1 (configuration not stated) | inactive | –
Cc1ccccc1N(C)C1CN(Cc2cccc3ccccc23)C1 | 10 µM (active) | –
C=CCN1CC2(CCC1=O)CCN(C(=O)[C@H](N)Cc1ccccc1)CC2 | inactive | –
COC[C@H]1CCCN1Cc1nc(C2(O)CCN(C(=O)C3CCOCC3)CC2)cs1 | inactive | –
CCn1ncc(C(=O)N2CC[C@@H]3CN(S(C)(=O)=O)[C@@H]3C2)c1C | inactive | –
Cc1oc(-c2cccs2)nc1CN1CCOC(Cc2ccccc2)C1 (configuration not stated) | inactive | –
CCn1cc(-c2ccccc2)cc1C(=O)NCc1ccccn1 | inactive | –
Cc1noc(C)c1-c1cc(-c2cncnc2)cn2cncc12 | inactive | –
CCOC(=O)c1c(C)[nH]c(CCC(=O)NCCCN2CCN(c3cccc(Cl)c3)CC2)c1C | inactive | –
CC(C)c1ccc(NC(=O)c2cc(S(=O)(=O)N3CCc4ccccc4C3)ccc2F)cc1 | inactive | –
Cn1cnc(S(=O)(=O)N2[C@H]3CC[C@@H]2c2cnc(-c4ccc(F)cc4)nc2C3)c1 | inactive | –
CCC1(N2CCN(C(=O)c3ccc(C(F)(F)F)s3)CC2)CCN(C(=O)NC)C1 (configuration not stated) | inactive | –
O=C(c1cccc2[nH]ccc12)N1C[C@@H](CO)[C@H](c2ccccn2)C1 | inactive | –

Compound | Potency | outcome
Cn1ccnc1CNC(=O)C[C@@H]1C[C@H]2O[C@H](CNC(=O)NCc3ccccc3)[C@@H](O)[C@H]2O1 | inactive | –
COc1ccc(CN2CCC3(COc4ccccc4C(=O)N3)C2)cc1 (configuration not stated) | inactive | –
CCOC(=O)C1CCN(C(=O)c2cccc3c2CCN3C(=O)Nc2ccccc2)CC1 | 11.2 µM (active) | –
COc1ccc(CCNC(=O)c2ccc3c(c2)sc2nc(-c4ccc(C)cc4)cn23)cc1OC | inactive | –
CCC(=O)Nc1ccc2nnc(-c3ccc(C(=O)Nc4ccc(OC)cc4)cc3)n2c1 | 0.708 µM (active) | –
COC(=O)[C@@H](Cc1cccnc1)NC(=O)[C@H]1CN(S(=O)(=O)c2ccccc2)CCN1C(=O)N1CCOCC1 | inactive | –
Cc1noc(C)c1[S+](=O)([O-])N1CCCCC12Cc1ccccc1NC2=O (configuration not stated) | inactive | –
Cn1cc(-c2cc(-c3cccnc3)c3cncn3c2)cn1 | inactive | –
O=C(NCCN1CCCCC1)C1Cn2cccc2C(=O)N1Cc1ccccc1 (configuration not stated) | inactive | –
CC1=NOC2(CCN(Cc3c[nH]c4ccccc34)CC2)C1 | inactive | –
Cc1cc(NC(=O)c2ccc(Cn3ccn4nc5c(c4c3=O)CCCC5)cc2)ccc1F | inactive | –
Cc1ccc(NC(=O)C(=O)NCC(c2cccnc2)N2CCOCC2)cc1 (configuration not stated) | inactive | –
Cc1cccc2nnc(N3CCN(C(=O)c4ccc(F)c(F)c4)CC3)n12 | inactive | –
CC(C)CCN(C(=O)Nc1ccc(Cl)c(Cl)c1)C(C)c1cccs1 (configuration not stated) | 10 µM (active) | –
Cc1cc(=O)[nH]c(NCCNC(=O)c2cc(-c3cccn3C)n[nH]2)n1 | inactive | –
CC(C)(O)CCc1ccc(C(=O)N2CCOc3ccc(Cl)cc3C2)cc1 | inactive | –
CC(C)C(=O)N1CCOc2ccc(CN3CCc4ccccc4C3)cc2C1 | inactive | –
COc1ccc(Cl)cc1NC(=O)CSc1nc(=O)[nH]c2c1CCCC2 | inactive | –
CC(C)Cn1c(-c2ccc(S(=O)(=O)N3CCOCC3)cc2)csc1=Nc1cc(Cl)ccc1Cl | 10 µM (active) | –
CCOc1ccc(C(=O)N2CCC3(CC2)c2nccn2-c2ccccc2CN3C)cc1 | – | inactive [at 5.79 µM]
CSc1ccccc1NC(=O)CCS(=O)(=O)c1nc(-c2cccs2)cc(C(F)(F)F)n1 | inactive | –
CCOC(=O)N1CCc2c(sc(NCc3cccc(F)c3)c2C(=O)Nc2ccccc2OCC)C1 | 4.47 µM (active) | –
NC(=O)c1cccc(-c2ccc3c(n2)CN(Cc2ccc(C(F)(F)F)cc2)C(=O)CO3)c1 | inactive | –
CCOc1ccc(NC(=O)Cn2c(-c3ccc(F)cc3)nc(C)cc2=O)cc1 | inactive | –
COCC(=O)N(C1CCOCC1)C1CCN(S(=O)(=O)c2ccccc2C)CC1 | inactive | –

Compound | Potency | outcome
COc1cc2c(cc1Oc1cccc(N(C)C)c1)NC(=O)C21CCN(c2cnccn2)CC1 | 0.891 µM (active) | –
O=C(c1nc2c(o1)CCN(Cc1ccccc1F)CC2)N1CCOCC1 | inactive | –
COc1cc(C(=O)N2CCC(Cc3nc(-c4ccccc4)no3)CC2)cc(OC)c1OC | inactive | –
Cc1cc2nc3n(c(=O)c2n1CC(=O)NCc1ccccc1Cl)CCCC3 | inactive | –
Cc1nn(Cc2ccccc2)c(C)c1[C@@H]1C=C[C@@H](NC(=O)NC2CCCCC2)C1 | inactive | –
O=C(Cc1cccc(F)c1)NC1CCN(c2cc(C(F)(F)F)ncn2)CC1 | inactive | –
COc1ccccc1-c1cc(-c2cn[nH]c2)c2onc(C)c2n1 | inactive | –
O=C(NCc1ccccc1)[C@@H]1C[C@@H](c2ccc(F)cc2)N([S+](=O)([O-])c2cccnc2)C1 | inactive | –
Fc1ccc(OCc2nc(C3CCNCC3)no2)cc1 | inactive | –
CC(C)c1nc2c(c(-c3ccc(O)cc3)n1)CN(C(=O)Nc1ccccc1)CC2 | inactive | –
CCOc1ccc2c(n1)CCN(C(=O)C(C)C)C2 | inactive | –
O=C(c1ccsc1)N1CCCn2cc(-c3ccc4c(c3)OCO4)nc21 | inactive | –
Cc1cccc(C)c1-c1nc(C(=O)NCc2ccc(F)cc2)n2ccccc12 | inactive | –
CCOC(=O)c1c(NC(=O)c2cc(-c3ccc(Cl)cc3)on2)sc2c1CCCC2 | inactive | –
CCCCS(=O)(=O)c1oc(-c2cccs2)nc1S(=O)(=O)c1ccccc1 | 10 µM (active) | –
COc1ccc(-c2onc(C)c2C(=O)NCc2ccc3c(c2)OCO3)cc1 | inactive | –
CCOc1ccc(CCNC(=O)c2ccc3c(c2)sc2nc(-c4ccc(F)cc4)cn23)cc1OCC | 5.62 µM (active) | –
COc1ccccc1C(=O)N1CCCN(CCc2ccccc2)c2ccccc21 | 11.2 µM (active) | –
Cc1ccc(C(=O)N2C[C@@H](Oc3cccnc3)C[C@H]2C(=O)N2CCOCC2)s1 | inactive | –
COc1ccccc1-c1cc(C(F)(F)F)nc(S(=O)(=O)CCCC(=O)Nc2cc(C)ccc2O)n1 | inactive | –
COc1ccc(Nc2nc(-c3cccc(OC)c3OC)no2)cc1 | inactive | –
CCOC(=O)c1ccccc1NC(=O)c1sc2nc(-c3ccc(F)cc3)cn2c1C | inactive | –
CN(C)C[C@@H]1CN(Cc2ccccn2)C[C@H]1NC(=O)c1cc(Cl)ccc1F | inactive | –
CN1c2cc(C(=O)Nc3ccc(Cl)cc3)ccc2C(=O)N2CCCCCC21 (configuration not stated) | inactive | –
O=C(NCCn1ccn2nc(-c3ccc(F)cc3)cc2c1=O)c1ccco1 | inactive | –

Compound | Potency | outcome
COc1ccccc1-c1cc([C@H]2CN3CC[C@H]2C[C@@H]3CNC(=O)c2ccco2)nc(C)n1 | 10 µM (active) | –
CN1CCC2(C1)CN(CC1CC1)c1ccc(C(=O)NC3CC3)cc12 (configuration not stated) | inactive | –
COc1cc(-c2ccnc3nc(C4CC4)nn23)cc(OC)c1OC | inactive | –
CC1CCC(NC(=O)CN2C(=O)NC3(CCS(=O)(=O)CC3)C2=O)CC1 (configuration not stated) | inactive | –
COc1cccc(NC(=O)N(Cc2cn(C)c3ccccc23)C2CCCCCC2)c1 | 6.31 µM (active) | –
CCCCN1C(=O)c2ccccc2C(C(=O)NCCCOC)C12CCCCC2 (configuration not stated) | inactive | –
COC(=O)c1cc2occc2n1Cc1nc(-c2ccccc2C)oc1C | inactive | –
COc1ccc(-c2cc(-c3cccc4[nH]ncc34)cn3cncc23)cn1 | 3.98 µM (active) | –
Cc1cccc(CC(=O)N2C[C@@H](COc3ccccc3)[C@H](C(N)=O)C2)c1 | inactive | –
COc1ccc(C2Cn3nnc(-c4nc(-c5ccc(OC(C)C)cc5)no4)c3CO2)cc1 (configuration not stated) | inactive | –
C=CCNC(=O)C1N(C(C)C)C(=O)C12CCCCC2 (configuration not stated) | inactive | –
COc1ccc(C2Cn3nnc(-c4noc(-c5ccccc5)n4)c3CO2)cc1 (configuration not stated) | inactive | –
Cc1cccc(-c2noc(CCC(=O)N[C@H]3CC[C@H]3NC3CCCC3)n2)c1 | inactive | –
CCOc1ccccc1N(CC)C(=O)c1cc2ccc3cccnc3c2[nH]1 | 12.6 µM (active) | –
Cc1ccc(-c2cc(N3CCCN(C(=O)COc4ccccc4)CC3)n[nH]2)cc1C | inactive | –
O=C(c1cnccn1)N1CC2CC(C1)[C@H]1CCCC(=O)N1C2 (some centres not stated) | inactive | –
O=C(c1cccc(Cl)c1)N1CCN(c2cc(-c3cccs3)[nH]n2)CC1 | inactive | –
COc1ccc(-c2noc(-c3cccn3CC(=O)Nc3ccccc3)n2)cc1F | 1.58 µM (active) | –
CN(Cc1cccn1C)Cc1ccnn1C | inactive | –
COc1ccc(Cn2ccnc2SCC(=O)Nc2ccc3c(c2)OCO3)cc1 | inactive | –
CC[C@@H](NC(=O)CC1CCN(Cc2ccccc2)CC1)C1CC(O)C1 (some centres not stated) | inactive | –
CCC(CC)NC(=O)c1ccc(-c2nnc3ccc(NC(=O)C4CCC4)cn23)cc1 | 2.51 µM (active) | –
